Some of the results follow. Values without a mark were called inactive. Active and inactive are the calls of the source.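 The calls were made as follows: active = average activation exceeds primary screen hit cutoff (cut at about 21% in these data); inactive = the rest.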

In this experiment the target is Vasopressin V1a receptor (Homo sapiens) (UniProt P37288). As to the kind of experiment: activators of vasopressin V1R in CHO cells – cell-based, Fluo-8 calcium fluorescence, confirmation (AID 434964).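 Also: peak over basal fluorescence ratio during a 100 s FLIPR read; 0% = DMSO only wells and 100% = 3 nM vasopressin wells.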 Conditions: agonist, at 3 µM, hits give high values.
Sequence of Vasopressin V1a receptor (Homo sapiens) (P37288 whole entry, looked up): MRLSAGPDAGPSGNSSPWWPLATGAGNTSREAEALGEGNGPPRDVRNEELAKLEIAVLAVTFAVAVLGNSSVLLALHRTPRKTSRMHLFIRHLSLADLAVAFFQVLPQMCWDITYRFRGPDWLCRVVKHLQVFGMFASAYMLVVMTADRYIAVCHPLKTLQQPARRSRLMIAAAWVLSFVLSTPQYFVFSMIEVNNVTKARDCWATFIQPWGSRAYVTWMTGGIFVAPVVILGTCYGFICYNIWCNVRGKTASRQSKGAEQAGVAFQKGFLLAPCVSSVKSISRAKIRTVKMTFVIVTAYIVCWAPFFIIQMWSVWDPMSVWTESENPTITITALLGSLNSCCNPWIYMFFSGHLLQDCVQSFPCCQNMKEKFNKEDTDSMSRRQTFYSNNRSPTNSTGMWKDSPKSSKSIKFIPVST
As for `Fc1cccc(Cl)c1COc1ccc(-c2nnco2)cc1`, the activation was 2.1%.

As to `O=c1c2cc(Br)ccc2nc(-c2cccc(Cl)c2)n1O`, the activation is 31.8% (active).

For `O=C(CN1CCN(c2cccc(Cl)c2)CC1)Nc1ccc(S(=O)(=O)N2CCOCC2)cc1`, the activation is 3.06%. The same measure for `O=C(c1ccccc1)c1ccc(OCC(O)CN2CCCC2)cc1` (stereo not drawn): -0.08%. The same measure for `CCN(CC)c1ccc2cc(C(N)=O)/c(=N\NC(=O)c3ccncc3)oc2c1`: 21.7% (active); for `Cc1cc(C)c(/C=C2\C(=O)Nc3ccccc32)[nH]1`: 40.5% (active). In the case of `CCN(CC)c1ccc(/C=N/NC(=O)c2cnccn2)c(O)c1`, the activation is 10.5%.

Turning to `CC1(C)S[C@@H]2[C@H](N=CN3CCCCCC3)C(=O)N2[C@H]1C(=O)O`, the activation is 0.2%.

(Values after PubChem BioAssay AID434964 (The Scripps Research Institute Molecular Screening Center, 2010).)
